Compound activity: PubChem BioAssay, National Center for Advancing Translational Sciences (NCATS)
RORgamma inh: inhibitors of mouse ROR gamma transcriptional activity; AID 2551; Drosophila S2 Gal4-RORgamma UAS-luciferase reporter, 20 h; P51450; 5.4% of 310,000 active; Potency, µM (series often up to 53.6 µM), inactives show top-dose activity change, negative = inhibition, actives largely listed as inhibitors; note: % is set by controls: 0 for no effect and ±100 for the full control effect; nearly all actives have a fitted effect of over 60% in size
Target sequence (P51450 whole entry, looked up, the tested form may be a part): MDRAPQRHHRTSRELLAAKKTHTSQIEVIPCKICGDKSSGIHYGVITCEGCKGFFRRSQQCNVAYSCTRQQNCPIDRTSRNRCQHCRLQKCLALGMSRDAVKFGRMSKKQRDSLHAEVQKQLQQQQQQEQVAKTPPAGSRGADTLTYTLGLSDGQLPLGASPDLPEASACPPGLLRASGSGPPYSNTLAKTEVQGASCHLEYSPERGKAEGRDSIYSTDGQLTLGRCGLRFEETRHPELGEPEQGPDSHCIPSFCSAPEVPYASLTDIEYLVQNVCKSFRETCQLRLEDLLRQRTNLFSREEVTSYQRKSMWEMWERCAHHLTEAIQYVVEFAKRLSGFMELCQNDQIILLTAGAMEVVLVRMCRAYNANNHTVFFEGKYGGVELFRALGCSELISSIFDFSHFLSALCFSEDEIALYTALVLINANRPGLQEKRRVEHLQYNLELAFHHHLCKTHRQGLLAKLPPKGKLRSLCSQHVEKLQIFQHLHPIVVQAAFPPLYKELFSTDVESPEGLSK
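Luciferase reporter read in Schneider cells carrying Gal4-RORγ (mouse) and UAS-Photinus luciferase; cells given compound 1 h before 700 uM copper sulfate induction, then incubated 20 h at ambient temperature.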
ATXN2 expr inh: ATXN2 expression inhibition; HEK-293 ATXN2-luciferase reporter, luminescence, 24 h; Potency, µM (top dose mostly 57 µM), for inactives: top-dose activity change, negative = inhibition, actives largely listed as inhibitors; 0.72% of 360,000 active; AID 1745845; note: % is set by controls: 0 for no effect and ±100 for the full control effect; nearly all actives have a fitted effect of over 55% in size
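ATXN2-luciferase reporter cells (luciferase flanked by upstream and downstream ATXN2 gene portions) were treated 24 h at 37 °C with compounds at up to 57 uM. SteadyGlo luminescence gave expression; GF-AFC fluorescence gave viability.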
HepG2 viability: kills HepG2 cells in TGF-b inhibitor counter-screen | HepG2 CAGA-GFP viability, ATP luminescence, 18 h | Potency, µM (titrated, usually from 46.1 µM), inactives show at the highest dose activity change, negative = cytotoxicity, usual class: cytotoxic | 0.76% of 410,000 active | AID 588856
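CellTiter-Glo luminescence gave cytotoxicity after 18 hours at 37 degrees C. The cells were HepG2 CAGA-GFP in 1% FBS DMEM, stimulated with 500 pg/mL TGF-beta after compound addition. %Activity was normalised to no-cell wells (complete cell-killing) and DMSO (no toxicity), and curves were fitted and classified.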
S2 tox: cell viability loss in ATXN counter-screen | S2 cells (HEK-293 line with an ATXN2-luciferase reporter) viability, CellTiter-Fluor protease fluorescence, 24 h | Potency, µM (series often up to 56.7 µM), usual class: cytotoxic | 0.49% of 400,000 active; note: nearly all actives have a fitted effect of over 40% in size
Gal4-VP16 FLuc: inhibits Gal4-VP16 luciferase reporter, ROR gamma counter-screen; Drosophila S2 Gal4-VP16 UAS-luciferase, luminescence, 20 h; Potency, µM (top dose mostly 53.6 µM), without a hit: top-dose activity, negative = inhibition, hits mostly inhibitors; 3.5% of 310,000 active; AID 2546;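 note: Gal4-VP16 expression switched on by copper sulfate through the metallothionein promoter; % is set by controls: 0 for no effect and ±100 for the full control effect; nearly all actives have a fitted effect of over 50% in size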
TGFb SMAD3 inh: blocks TGF-b signaling. 1.2% of 410,000 active. AID 588855. Potency, µM (series often up to 46.1 µM), for inactives: at the top dose activity, negative = inhibition, usual class: inhibitors. HepG2 CAGA-GFP TGF-b/SMAD3 reporter, GFP fluorescence, 18 h; TGF-beta stimulated, 500 pg/mL final; note: % is set by controls: 0 for no effect and ±100 for the full control effect; nearly all actives have a fitted effect of over 65% in size
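Cell-based qHTS in HEPG2 carrying a CAGA-GFP Smad reporter; compounds added before 500 pg/mL final TGF-beta, 18 h incubation at 37 degrees C, GFP fluorescence quantified per cell by imaging cytometry.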
The depositor's hits bear a star; i = inactive; ? = inconclusive; / = not tested or not shown; ! = a repeat was not active; [ ] = dose if it differs, or a comment. A selection: hits, their analogues and other compounds. The true share with any hit is near 6.1%. Calls come from the whole dose curve; as a rule, active = well fitted curve in the direction sought with a large enough effect; inconclusive = small, poorly fitted or top-dose-only effect, or another doubt; inactive = no such curve, though single readings can be large; an effect the other way counts as inactive or inconclusive. Potency is the fitted concentration of half-maximal effect.

SMILES	RORgamma inh	ATXN2 expr inh	HepG2 viability	S2 tox	Gal4-VP16 FLuc	TGFb SMAD3 inh
O=C(Nc1ccc(Cl)cc1)N(CCCN1CCOCC1)Cc1cccs1	18%	0%	-7%	i	4%	-7%
CC(=O)ON=C1C=CC(=C(C#N)c2ccccc2)C=C1	/	14µM*	-52%	14µM*	/	?
COc1ccc(C(C)=O)cc1CC1(C)C(=O)Nc2ccc(-c3cccc(C(F)(F)F)c3)cc21 (stereo not given)	/	?	-106%	i	/	16µM*
Cc1cccc(-n2c(O)c(C=Nc3cc(O)ccc3C)c3ccccc3c2=O)n1	11µM*	?	-36%	/	-15%	115%
CC1=C(/C=C/C(C)=C/C=C/C(C)=C/C(=O)Nc2ccc(O)cc2)C(C)(C)CCC1	4.5µM*!	20µM*!	-105%	28µM*	5µM*!	?
CCOc1ccc(C(=O)Nc2cc(C)on2)cc1	?	10%	-12%	?	?	-6%
N#Cc1c2c(c(-c3ccccc3Cl)[nH]c1=S)CCCC2	16µM*	-11%	-6%	i	16µM*	-3%
COc1ccc(C(=O)Nc2ccc(C(=O)Nc3cccc(C)c3)cc2)cc1	-17%	?	3%	10µM*	-7%	-2%
CS(=O)(=O)N(Cc1ccc(F)cc1)Cc1nc2ccccc2c(=O)[nH]1	-14%	3%	6%	i	1%	-8%
O=C(Nc1ccc(S(=O)(=O)Nc2ccc(F)cc2)cc1)c1ccc(CN2CCOCC2)cc1	?	-24%	-4%	i	?	-26%
Cc1c(C(=O)NCc2cccc(Br)c2)oc2ccc3c(c12)C(=O)CC(C)(C)O3	/	/	-7%	/	/	/
O=C(Oc1ccc(Cl)c2cccnc12)N1CCCCC1	11%	28%	4%	?	7%	1%
S=C(NCC1CCCO1)Nc1cc(Cl)c(Cl)cc1Cl (stereo not given)	3.2µM*	1%	2%	i	18µM*	?
O=C(O)c1ccc(Nc2nc(-c3ccccc3)nc3ccccc23)cc1	0%	/	-29%	?	-7%	-10%
Cc1ccc(OCCn2c(-c3ccc(Cl)cc3)nc3ccccc3c2=O)c(C)c1	/	4%	-19%	i	/	10%
CCC(=O)NC(c1cccs1)c1ccc2cccnc2c1O (stereo not given)	0.5µM*	/	1%	?	1.1µM*	1µM*
CCCOc1ccc(-c2cccc(NS(=O)(=O)c3cccs3)c2)nn1	/	9%	-26%	?	/	-26%
O=[N+]([O-])C(=C1Nc2ccccc2N1)C(Cl)=C(Cl)Cl	11µM*	14%	-25%	i	?	-25%
COc1cccc(C(=O)Nc2ccc(Cl)c(-c3nc4ccccc4[nH]3)c2)c1	/	?	-6%	?	/	?
C/C(=N\NC(=S)Nc1c(C)cccc1C)c1cc2ccccc2o1	1µM*	/	-7%	i	7.1µM*	?
COc1ccccc1C(=O)OCc1cc(=O)n2c(C)csc2n1	/	0%	1%	i	/	-2%
O=c1[nH]cnc2n[nH]nc12	/	/	21%	/	/	16%
CC1CCN(C(=O)CN2c3ccc(C(C)C)cc3-c3ccccc3S2(=O)=O)CC1	/	6%	-25%	?	/	0%
C=CCn1c(C)cc(C2=NNC(=NCc3ccccc3)SC2)c1C	23%	9%	-27%	i	-5%[10 µM]	-11%
Cc1ccnc2ccc(I)cc12	/	/	4%	/	/	-1%
SMILES	RORgamma inh	ATXN2 expr inh	HepG2 viability	S2 tox	Gal4-VP16 FLuc	TGFb SMAD3 inh
Cc1cccc(Cn2c(=O)n(CCC(=O)NCc3ccc4c(c3)OCO4)c(=O)c3sccc32)c1	/	/	1%	/	/	1%
Cc1cc(N/C=C/C(=O)c2ccccc2)ccc1Br	?	/	-50%	i	?	1%
COc1ccc(N=C2C(=Nc3ccc(OC)cc3)N(c3ccccc3)C(=S)N2C(=O)c2ccc(Cl)cc2)cc1	14µM*	/	-3%	/	?	-12%
Cc1cc2c3c(c1)C1(C(=O)N3C(C)(C)CC2C)C(C#N)=C(N)OC2=C1C(=O)CC(C)(C)C2 (stereo not given)	-11%	-2%	0%	i	-5%	6%
CCS(=O)(=O)N1CCc2cc(C(=O)Nc3cc(C(F)(F)F)ccc3Cl)ccc21	/	-10%	-23%	i	/	8%
Cc1[nH]c(=O)[nH]c(=O)c1S(=O)(=O)Nc1cccc(Cl)c1C	/	14%	1%	i	/	1%
O=C(Nc1nc2ccccc2n1CCN1CCOCC1)c1ccccc1	2.8µM*	-18%	-28%	i	3.5µM*	18%
COc1ccc(CCNS(=O)(=O)c2ccc(Br)cc2)cc1	10%	-13%	-7%	i	3%	-2%
CCCCc1c(C)nn(-c2nnc3c4ccccc4n(C)c3n2)c1C	0.79µM*	26%	-11%	i	7.1µM*	-26%
COCc1nnc(NC(=O)c2ccc(S(=O)(=O)N3CCCc4ccccc43)cc2)o1	0.63µM*	-17%[11.3 µM]	-20%	i	3.5µM*	-1%
CCOC(=O)c1ccc(NC(=S)N(CCCN2CCCCC2)Cc2ccco2)cc1	-14%	-1%	-26%	i	-4%	0.63µM*
OCCN1CCN(C2CCC(c3ccc(F)cc3)c3ccc(F)cc32)CC1 (stereo not given)	/	25µM*	i	?	/	20µM*
Cc1cccc(NC(=S)N=Nc2c(O)[nH]c3ccccc23)c1	1.4µM*	?	-28%	?	3.5µM*	?
CCC(=O)NC(=S)Nc1ccc(-c2nc3ccccc3s2)cc1	1.6µM*	3%	-6%	i	?	-18%
COc1ccccc1/C=C/C(=O)Nc1ccc2c(c1)OCCO2	1.6µM*	65%	8%	i	-24%	-20%
